Inconclusive results are not listed. Active and inactive are the calls of the source. Rule for the calls, unless noted: active = hit-call score of the fitted dose curve at least 0.9, where 1 is the maximum; inactive = score below 0.9.
Key:
[1] = biological target: Nuclear respiratory factor 1 (Homo sapiens) (UniProt Q16656); assay: ATG_NRF1_CIS: Attagene CIS-FACTORIAL HepG2 Assay for human Nuclear Respiratory Factor 1 (NRF1) Orphan Gene (AID 2282987); details: HepG2 NRF1 cis-element reporter, Attagene multiplex; actives raise or lower the signal
Chain of Nuclear respiratory factor 1 (Homo sapiens) (Q16656 whole entry, looked up): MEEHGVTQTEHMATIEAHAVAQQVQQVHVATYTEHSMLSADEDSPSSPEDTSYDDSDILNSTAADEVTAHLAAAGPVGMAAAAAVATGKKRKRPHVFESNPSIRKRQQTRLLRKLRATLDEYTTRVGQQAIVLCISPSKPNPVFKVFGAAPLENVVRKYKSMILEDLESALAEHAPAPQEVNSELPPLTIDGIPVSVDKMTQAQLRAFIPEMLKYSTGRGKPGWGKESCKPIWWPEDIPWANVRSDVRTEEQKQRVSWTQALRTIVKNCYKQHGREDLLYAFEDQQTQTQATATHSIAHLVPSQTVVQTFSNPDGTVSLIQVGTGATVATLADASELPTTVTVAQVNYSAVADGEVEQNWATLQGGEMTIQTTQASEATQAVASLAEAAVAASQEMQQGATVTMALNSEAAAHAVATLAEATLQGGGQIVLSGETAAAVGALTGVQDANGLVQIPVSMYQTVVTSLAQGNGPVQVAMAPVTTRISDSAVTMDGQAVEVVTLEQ
In short: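 Human hepatoma HepG2 cells carrying transfected promoter-regulated reporter units were incubated with test chemicals for 24 h. Reporter transcripts were measured by RT-PCR plus capillary electrophoresis, and endpoints derived by bidirectional fitting with DMSO as baseline.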

[2] = ATG_NFI_CIS: Attagene CIS-FACTORIAL HepG2 Assay for human Nuclear Factor I (NFI) (AID 2282989); details: HepG2 cis-regulatory reporter, NFI response element transcription; actives raise or lower the signal
In short: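 Cells: human liver HepG2, transiently transfected with promoter-regulated reporter transcription units. Exposure 24 h. Detection: fluorescent RT-PCR products separated by capillary electrophoresis, normalised to DMSO negative control.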

[3] = biological target: Myc proto-oncogene protein (Homo sapiens) (UniProt P01106); assay: ATG_Myc_CIS: Attagene CIS-FACTORIAL HepG2 Assay for human Myelocytomatosis (Myc) Proto-Oncogene Transcription Factor (AID 2282990); details: HepG2, Attagene cis-reporter transcription factor activity; actives raise or lower the signal
Chain of Myc proto-oncogene protein (Homo sapiens) (P01106 whole entry, looked up, the tested form may be a part): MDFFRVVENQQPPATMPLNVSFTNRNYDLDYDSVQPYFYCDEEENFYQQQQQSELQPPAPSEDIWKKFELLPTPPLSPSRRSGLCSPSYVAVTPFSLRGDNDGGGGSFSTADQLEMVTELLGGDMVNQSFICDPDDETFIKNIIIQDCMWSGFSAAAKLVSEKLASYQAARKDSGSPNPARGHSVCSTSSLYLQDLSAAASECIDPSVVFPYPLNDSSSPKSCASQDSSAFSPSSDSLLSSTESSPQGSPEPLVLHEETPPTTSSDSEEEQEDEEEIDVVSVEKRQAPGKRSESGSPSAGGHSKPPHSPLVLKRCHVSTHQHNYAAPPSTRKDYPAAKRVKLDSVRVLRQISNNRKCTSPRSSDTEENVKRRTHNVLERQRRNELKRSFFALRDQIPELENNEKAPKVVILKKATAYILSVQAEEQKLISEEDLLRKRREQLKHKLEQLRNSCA
In short: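 After 24 h chemical treatment of HepG2 cells carrying multiplexed cis-regulated reporter constructs, reporter transcripts quantified by RT-PCR and capillary electrophoresis of fluorescent fragments. Gain or loss fitted against DMSO baseline.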

[4] = ATG_NF_kB_CIS: Attagene CIS-FACTORIAL HepG2 Assay for human Nuclear Factor Kappa B (NF-kB) (AID 2282991); details: HepG2 Attagene cis-factorial NF-kB reporter mRNA; actives raise or lower the signal
In short: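 Multiplexed cis-reporter assay in transiently transfected HepG2. 24 h treatment; RNA isolated, RT-PCR, labelled fragments resolved by CE. DMSO baseline.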

[5] = ATG_NRF2_ARE_CIS: Attagene CIS-FACTORIAL HepG2 Assay for human Nuclear Factor Erythroid 2 Related Factor 2 (NFR2) response to Antioxidant Response Elements (ARE) (AID 2282992); details: HepG2 Attagene ARE/NRF2 reporter, transcription factor activity; actives raise or lower the signal;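 for AC50: reporter mRNA level measured by RT-PCR and capillary electrophoresis fluorescence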
In short: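 Readout: reporter mRNA quantified by RT-PCR plus FAM-labelled primer extension, HpaI digestion and capillary electrophoresis, 24 h after dosing transfected HepG2 cells. Gain or loss of signal is fitted bidirectionally against DMSO baseline.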

[6] = ATG_Oct_MLP_CIS: Attagene CIS-FACTORIAL HepG2 Assay for human Octamer-Binding Transcription Factor (Oct) (AID 2282993); details: HepG2 Attagene cis-factorial Oct reporter, mRNA; actives raise or lower the signal
In short: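 HepG2, transient MRTU transfection, cis promoter elements; 24 h dosing; RT-PCR/CE fluorescence read-out of reporter mRNA; fit both directions vs DMSO.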

[7] = biological target: Cellular tumor antigen p53 (Homo sapiens) (UniProt P04637); assay: ATG_p53_CIS: Attagene CIS-FACTORIAL HepG2 Assay for human p53 Transcription Factor (AID 2282994); details: HepG2 p53 cis-element reporter, Attagene mRNA; actives raise or lower the signal
Chain of Cellular tumor antigen p53 (Homo sapiens) (P04637 whole entry, looked up): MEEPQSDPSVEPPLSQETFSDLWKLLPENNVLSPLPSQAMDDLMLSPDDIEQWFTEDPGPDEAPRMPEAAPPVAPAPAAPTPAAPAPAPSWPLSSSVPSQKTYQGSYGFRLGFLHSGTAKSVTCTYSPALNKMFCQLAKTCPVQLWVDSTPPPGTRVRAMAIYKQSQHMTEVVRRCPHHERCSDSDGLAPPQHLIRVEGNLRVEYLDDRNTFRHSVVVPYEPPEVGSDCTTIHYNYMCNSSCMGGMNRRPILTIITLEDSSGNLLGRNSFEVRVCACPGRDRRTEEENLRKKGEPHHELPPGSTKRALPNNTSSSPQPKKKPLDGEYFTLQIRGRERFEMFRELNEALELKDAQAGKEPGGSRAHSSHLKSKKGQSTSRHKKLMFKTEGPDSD
In short: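 Read-out: reporter mRNA by RT-PCR plus capillary electrophoresis with fluorescence detection. Human HepG2 liver cells carried transfected multi-reporter cis-element constructs, dosed 24 h. Gain or loss of signal fitted bidirectionally against DMSO control.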

[8] = biological target: human Peroxisome Proliferator-activated Receptor alpha (PPARa), PPARA (gene 5465) (UniProt Q07869); assay: ATG_PPARa_TRANS: Attagene TRANS-FACTORIAL HepG2 Assay for human Peroxisome Proliferator-activated Receptor alpha (PPARa) (AID 2283001; active = hit-call score of the fitted dose curve at least 0.9, where 1 is the maximum)
Chain of human Peroxisome Proliferator-activated Receptor alpha (PPARa), PPARA (gene 5465) (Q07869 whole entry, looked up, the tested form may be a part): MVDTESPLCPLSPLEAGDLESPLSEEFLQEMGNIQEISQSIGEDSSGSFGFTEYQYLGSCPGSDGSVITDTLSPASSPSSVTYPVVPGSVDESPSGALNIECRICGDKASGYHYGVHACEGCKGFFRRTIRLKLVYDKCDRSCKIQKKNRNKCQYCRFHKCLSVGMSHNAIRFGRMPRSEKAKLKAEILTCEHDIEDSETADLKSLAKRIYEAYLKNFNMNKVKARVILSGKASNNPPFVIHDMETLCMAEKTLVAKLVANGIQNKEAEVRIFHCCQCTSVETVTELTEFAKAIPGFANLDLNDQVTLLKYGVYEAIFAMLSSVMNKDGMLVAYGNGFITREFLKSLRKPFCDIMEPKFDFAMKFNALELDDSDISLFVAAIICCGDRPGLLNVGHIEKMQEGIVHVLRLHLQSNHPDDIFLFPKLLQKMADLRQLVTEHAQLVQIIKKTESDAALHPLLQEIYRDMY
In short: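 Transfected HepG2 cells treated with test chemical for 24 h. RNA isolated, reverse-transcribed with oligo(dT), PCR-amplified, FAM-labelled and HpaI-digested. Fragments sized by capillary electrophoresis; gain-of-signal fit relative to DMSO.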

[9] = biological target: human Peroxisome Proliferator-activated Receptor delta (PPARd), PPARD (gene 5467) (UniProt Q03181); assay: ATG_PPARd_TRANS: Attagene TRANS-FACTORIAL HepG2 Assay for human Peroxisome Proliferator-activated Receptor delta (PPARd) (AID 2283002; active = hit-call score of the fitted dose curve at least 0.9, where 1 is the maximum)
Chain of human Peroxisome Proliferator-activated Receptor delta (PPARd), PPARD (gene 5467) (Q03181 whole entry, looked up, the tested form may be a part): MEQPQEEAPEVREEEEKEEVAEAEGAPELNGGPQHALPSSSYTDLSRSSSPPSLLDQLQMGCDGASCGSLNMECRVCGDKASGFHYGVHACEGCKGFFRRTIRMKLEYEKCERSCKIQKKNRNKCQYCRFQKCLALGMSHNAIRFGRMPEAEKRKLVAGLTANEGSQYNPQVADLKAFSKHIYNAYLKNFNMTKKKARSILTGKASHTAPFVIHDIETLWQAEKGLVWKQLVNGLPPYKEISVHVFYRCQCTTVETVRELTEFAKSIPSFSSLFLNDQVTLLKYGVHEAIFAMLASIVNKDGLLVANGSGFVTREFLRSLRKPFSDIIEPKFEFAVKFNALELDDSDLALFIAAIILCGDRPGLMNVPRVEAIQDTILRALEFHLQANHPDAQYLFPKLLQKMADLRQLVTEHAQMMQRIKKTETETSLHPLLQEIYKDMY
In short: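 Read-out is induced reporter mRNA, quantified by RT-PCR with fluorescent labelling and capillary electrophoresis after 24 h dosing. Cells are HepG2 transiently carrying multiple GAL4-UAS reporter units driven by exogenous NR-GAL4 chimeras; DMSO serves as baseline.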

[10] = biological target: Retinoic acid receptor alpha (Homo sapiens) (UniProt P10276); assay: ATG_RARa_TRANS: Attagene TRANS-FACTORIAL HepG2 Assay for human Retinoic Acid Receptor alpha (RARa) (AID 2283005; active = hit-call score of the fitted dose curve at least 0.9, where 1 is the maximum)
Chain of Retinoic acid receptor alpha (Homo sapiens) (P10276 whole entry, looked up, the tested form may be a part): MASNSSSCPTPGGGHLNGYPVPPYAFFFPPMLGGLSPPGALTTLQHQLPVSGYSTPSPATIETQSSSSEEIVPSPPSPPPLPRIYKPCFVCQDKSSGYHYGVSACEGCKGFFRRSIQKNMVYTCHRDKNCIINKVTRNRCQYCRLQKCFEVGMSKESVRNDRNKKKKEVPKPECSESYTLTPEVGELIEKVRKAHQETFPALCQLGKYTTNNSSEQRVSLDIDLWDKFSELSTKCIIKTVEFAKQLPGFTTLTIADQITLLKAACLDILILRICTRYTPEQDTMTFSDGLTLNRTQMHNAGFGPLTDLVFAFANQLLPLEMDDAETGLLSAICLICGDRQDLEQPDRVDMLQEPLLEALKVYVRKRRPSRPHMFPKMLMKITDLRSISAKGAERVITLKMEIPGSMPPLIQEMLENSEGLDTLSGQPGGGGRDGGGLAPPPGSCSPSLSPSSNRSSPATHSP
In short: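 Reporter transcripts, measured by RT-PCR with fluorescent labeling and capillary electrophoresis after 24 h dosing, reflect activity of an exogenous human RARa–GAL4 fusion in transiently transfected HepG2. Fitted for increase relative to DMSO.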

[11] = biological target: Peroxisome proliferator-activated receptor gamma (Homo sapiens) (UniProt P37231); assay: ATG_PPARg_TRANS: Attagene TRANS-FACTORIAL HepG2 Assay for human Peroxisome Proliferator-activated Receptor-gamma (PPARg) (AID 2283007; active = hit-call score of the fitted dose curve at least 0.9, where 1 is the maximum)
Chain of Peroxisome proliferator-activated receptor gamma (Homo sapiens) (P37231 whole entry, looked up): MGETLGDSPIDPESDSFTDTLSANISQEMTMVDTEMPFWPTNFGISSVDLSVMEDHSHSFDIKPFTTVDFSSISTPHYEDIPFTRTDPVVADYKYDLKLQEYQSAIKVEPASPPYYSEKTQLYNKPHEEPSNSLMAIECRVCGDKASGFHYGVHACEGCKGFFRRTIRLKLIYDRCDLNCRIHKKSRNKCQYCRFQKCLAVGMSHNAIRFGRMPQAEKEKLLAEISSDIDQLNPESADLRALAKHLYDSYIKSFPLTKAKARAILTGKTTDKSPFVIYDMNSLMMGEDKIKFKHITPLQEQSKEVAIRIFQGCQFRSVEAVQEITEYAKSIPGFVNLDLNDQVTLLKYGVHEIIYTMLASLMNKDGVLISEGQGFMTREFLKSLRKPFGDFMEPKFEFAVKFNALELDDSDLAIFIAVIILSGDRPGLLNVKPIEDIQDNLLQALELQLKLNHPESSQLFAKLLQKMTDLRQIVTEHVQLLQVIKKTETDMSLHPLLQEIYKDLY
In short: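 Human hepatoma HepG2, transient MRTU transfection, 24 h treatment. mRNA reporter signal by RT-PCR plus capillary electrophoresis, fluorescence detection; fitted for increase over DMSO negative control.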

[12] = biological target: human Retinoic Acid Receptor gamma (RARg), RARG (gene 5916) (UniProt P13631); assay: ATG_RARg_TRANS: Attagene TRANS-FACTORIAL HepG2 Assay for human Retinoic Acid Receptor gamma (RARg) (AID 2283009; active = hit-call score of the fitted dose curve at least 0.9, where 1 is the maximum)
Chain of human Retinoic Acid Receptor gamma (RARg), RARG (gene 5916) (P13631 whole entry, looked up, the tested form may be a part): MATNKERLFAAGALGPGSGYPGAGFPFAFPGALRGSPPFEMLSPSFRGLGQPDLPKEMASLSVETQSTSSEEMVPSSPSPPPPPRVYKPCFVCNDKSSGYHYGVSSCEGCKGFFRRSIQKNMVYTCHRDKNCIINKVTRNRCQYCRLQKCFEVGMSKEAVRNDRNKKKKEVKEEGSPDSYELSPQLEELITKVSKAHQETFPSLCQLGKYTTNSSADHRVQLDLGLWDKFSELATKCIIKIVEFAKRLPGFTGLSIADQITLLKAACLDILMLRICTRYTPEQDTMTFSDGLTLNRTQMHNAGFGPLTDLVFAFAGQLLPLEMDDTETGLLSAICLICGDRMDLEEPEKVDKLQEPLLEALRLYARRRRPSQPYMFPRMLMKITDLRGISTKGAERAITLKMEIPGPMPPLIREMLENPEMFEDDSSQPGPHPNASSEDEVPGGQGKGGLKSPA
In short: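 Readout: reporter transcript levels via RT-PCR, 6-FAM primer-extension labelling, HpaI digestion and capillary electrophoresis. Cells: HepG2 carrying transfected RARg-GAL4 chimera plus UAS reporter set. Dosing 24 h; DMSO negative control.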

[13] = BSK_3C_TissueFactor: BioMAP Diversity Plus: 3C Assay for Tissue Factor Biomarker Activity (AID 2282997); details: BioMAP 3C HUVEC, tissue factor biomarker readout; actives raise or lower the signal
In short: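 After a 24 h chemical exposure of primary human umbilical vein endothelial cells, Tissue Factor levels were quantified by ELISA.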

[14] = BSK_3C_uPAR: BioMAP Diversity Plus: 3C Assay for Urokinase-type plasminogen activator receptor (uPAR) Biomarker Activity (AID 2282998); details: BioMAP 3C HUVEC, uPAR biomarker ELISA; actives raise or lower the signal
In short: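 A multiplexed primary-cell system built on human umbilical vein endothelium was used, with chemical present for 24 h before reading. Cell-surface uPAR was detected by ELISA; signal change in either direction counted against DMSO.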

[15] = BSK_4H_Eotaxin3: BioMAP Diversity Plus: 4H Assay for Eotaxin 3 Biomarker Activity (AID 2283000); details: primary human endothelial cells (HUVEC); actives raise or lower the signal
In short: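 Chemicals were added to human umbilical vein endothelium cultures, and Eotaxin-3 was quantified by ELISA at 24 h. Values were derived by bidirectional fitting with DMSO serving as negative control and activity baseline.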

[16] = read-out: Intercellular Adhesion Molecule 1 (ICAM1), ICAM1 (gene 3383); assay: BSK_3C_ICAM1: BioMAP Diversity Plus: 3C Assay for Intercellular Adhesion Molecule 1 (ICAM1) Biomarker Activity (AID 2283003); details: primary human endothelial cells (HUVEC); actives raise or lower the signal
In short: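 ELISA read-out of ICAM-1; HUVEC (primary human), 3C system, 24 h post-dosing; bidirectional fit vs DMSO baseline.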

[17] = BSK_3C_Proliferation: Cell Proliferation Assessment in the BioMAP Diversity Plus: 3C Assay (AID 2283006); details: primary human endothelial cells (HUVEC);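 for AC50: potency may reflect either rise or fall in cell number versus DMSO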
In short: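 HUVEC, sub-confluent; 48 h chemical exposure; 10% TCA fix, 0.1% SRB stain, A560 total protein. Gain or loss of signal fitted both directions vs DMSO control.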

[18] = biological target: Nuclear receptor subfamily 1 group I member 2 (Homo sapiens) (UniProt O75469); assay: ATG_PXR_TRANS: Attagene TRANS-FACTORIAL HepG2 Assay for human Pregnane X Receptor (PXR) (AID 2283008; active = hit-call score of the fitted dose curve at least 0.9, where 1 is the maximum)
Chain of Nuclear receptor subfamily 1 group I member 2 (Homo sapiens) (O75469 whole entry, looked up, the tested form may be a part): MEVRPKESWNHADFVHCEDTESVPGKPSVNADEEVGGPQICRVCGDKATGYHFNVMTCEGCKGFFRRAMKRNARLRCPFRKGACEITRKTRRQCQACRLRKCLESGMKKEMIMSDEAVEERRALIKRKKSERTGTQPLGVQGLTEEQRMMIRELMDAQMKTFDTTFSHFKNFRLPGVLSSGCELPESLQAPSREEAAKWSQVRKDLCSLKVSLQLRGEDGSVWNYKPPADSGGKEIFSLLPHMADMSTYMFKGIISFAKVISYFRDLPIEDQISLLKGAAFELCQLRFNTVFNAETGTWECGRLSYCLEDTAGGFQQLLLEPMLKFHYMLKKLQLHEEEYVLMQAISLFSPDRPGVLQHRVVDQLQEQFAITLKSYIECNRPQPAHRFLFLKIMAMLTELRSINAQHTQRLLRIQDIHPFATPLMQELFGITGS
In short: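 Trans-factorial format: exogenous NR-Gal4 fusion activity, not endogenous factor, in transfected human HepG2 liver cells. After 24 h dosing, RNA isolated, reverse-transcribed, amplified and resolved by capillary electrophoresis; induction scored versus DMSO.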

[19] = biological target: human RAR-related Orphan Receptor beta (RORb), RORB (gene 6096) (UniProt Q92753); assay: ATG_RORb_TRANS: Attagene TRANS-FACTORIAL HepG2 Assay for human RAR-related Orphan Receptor beta (RORb) (AID 2283010; active = hit-call score of the fitted dose curve at least 0.9, where 1 is the maximum)
Chain of human RAR-related Orphan Receptor beta (RORb), RORB (gene 6096) (Q92753 whole entry, looked up, the tested form may be a part): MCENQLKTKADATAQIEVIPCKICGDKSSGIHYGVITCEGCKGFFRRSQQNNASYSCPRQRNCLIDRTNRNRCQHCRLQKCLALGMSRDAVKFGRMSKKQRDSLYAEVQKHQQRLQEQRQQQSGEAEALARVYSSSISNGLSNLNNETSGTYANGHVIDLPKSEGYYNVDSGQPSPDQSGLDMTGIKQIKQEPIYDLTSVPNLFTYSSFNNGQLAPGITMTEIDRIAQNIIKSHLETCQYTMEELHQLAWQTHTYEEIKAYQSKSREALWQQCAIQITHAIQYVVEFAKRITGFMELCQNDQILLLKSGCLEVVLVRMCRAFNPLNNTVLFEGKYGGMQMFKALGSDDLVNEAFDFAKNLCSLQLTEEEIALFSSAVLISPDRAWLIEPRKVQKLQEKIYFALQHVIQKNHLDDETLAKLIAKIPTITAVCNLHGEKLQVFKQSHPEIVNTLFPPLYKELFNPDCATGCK
In short: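 HepG2, transient MRTU transfection (GAL4-UAS reporters, exogenous NR-Gal4 chimeras); 24 h compound exposure; total RNA → RT-PCR → 6-FAM primer extension → HpaI digest → CE fluorescence. Positive direction vs DMSO baseline.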

Measured: AC50

NC(N)=NC(N)=NCCc1ccccc1
active: [5] 6300 nM
not listed: [13] | [14] | [15] | [16] | [17] | [18] | [19]
inactive: all other assays above

COC(=O)c1ccc(C(=O)OC)cc1
not listed: [9] | [11] | [12] | [19]
inactive: all other assays above

CCC(=O)OC/C=C(\C)CCC=C(C)C
not listed: [10] | [12] | [13] | [14] | [15] | [16] | [17] | [19]
inactive: all other assays above

O=S1(=O)CC(Cl)(Cl)C(Cl)(Cl)C1
active: [5] 485 nM | [7] 2670 nM | [13] 556 nM | [14] 695 nM | [15] 408 nM | [16] 1020 nM | [17] 191 nM
not listed: [10] | [12] | [18]
inactive: all other assays above

CC(=O)Nc1cc(S(=O)(=O)O)cc2cc(S(=O)(=O)O)c(N=Nc3ccccc3)c(O)c12
not listed: [10] | [13] | [14] | [15] | [16] | [17]
inactive: all other assays above

CC(O)COCC(C)O (stereo not drawn)
inactive: [1] | [2] | [3] | [4] | [5] | [6] | [7] | [8] | [18]

CC/C=C\CCOC(=O)C(C)C
not listed: [8] | [12] | [13] | [14] | [15] | [16] | [17] | [18]
inactive: all other assays above

CC(=O)OC/C=C(C)/C=C/C=C(C)/C=C/C1=C(C)CCCC1(C)C
active: [1] 167000 nM | [4] 39800 nM | [5] 3640 nM | [7] 146000 nM | [11] 27300 nM | [18] 418 nM
inactive: [2] | [3] | [6] | [9]

[Na+]
inactive: [1] | [2] | [3] | [4] | [5] | [6] | [7] | [9]

NC(=O)c1cnccn1
inactive: [1] | [2] | [3] | [4] | [5] | [6] | [7] | [8] | [18]

CC(C)(C)c1cc(CCC(=O)OCCSCCOC(=O)CCc2cc(C(C)(C)C)c(O)c(C(C)(C)C)c2)cc(C(C)(C)C)c1O
inactive: [1] | [2] | [3] | [4] | [5] | [6] | [7] | [9] | [19]

Reference: PubChem BioAssay (EPA / NIEHS)
